PubChem BioAssay (Tox21)
Records with an inconclusive call do not appear. The source made the active and inactive calls. The call rests on the fitted dose curve; in most records, active means well fitted inhibition curve with a large enough effect in the signal ratio in the repeat runs (not every such curve was filed as active); inconclusive means weak or mixed curves, or effect the other way; inactive means no such curve, though single readings can be large or run the other way; the % refers to the signal ratio.
On the % scale 0 is the no-effect control and ±100 the full control effect; potency means the concentration at half of the fitted maximal effect.

The compounds below were run against Estrogen receptor beta (Homo sapiens) (UniProt Q92731) (assay: qHTS assay to identify small molecule antagonists of the estrogen receptor beta (ER-beta) signaling pathway (AID 1259378)). Settings: ER-beta-UAS-bla HEK293T, beta-lactamase FRET ratio, 16 h; series mostly up to 92.4 µM; activity, negative = inhibition: at the top concentration.
Estrogen receptor beta (Homo sapiens), sequence (Q92731 whole entry, looked up): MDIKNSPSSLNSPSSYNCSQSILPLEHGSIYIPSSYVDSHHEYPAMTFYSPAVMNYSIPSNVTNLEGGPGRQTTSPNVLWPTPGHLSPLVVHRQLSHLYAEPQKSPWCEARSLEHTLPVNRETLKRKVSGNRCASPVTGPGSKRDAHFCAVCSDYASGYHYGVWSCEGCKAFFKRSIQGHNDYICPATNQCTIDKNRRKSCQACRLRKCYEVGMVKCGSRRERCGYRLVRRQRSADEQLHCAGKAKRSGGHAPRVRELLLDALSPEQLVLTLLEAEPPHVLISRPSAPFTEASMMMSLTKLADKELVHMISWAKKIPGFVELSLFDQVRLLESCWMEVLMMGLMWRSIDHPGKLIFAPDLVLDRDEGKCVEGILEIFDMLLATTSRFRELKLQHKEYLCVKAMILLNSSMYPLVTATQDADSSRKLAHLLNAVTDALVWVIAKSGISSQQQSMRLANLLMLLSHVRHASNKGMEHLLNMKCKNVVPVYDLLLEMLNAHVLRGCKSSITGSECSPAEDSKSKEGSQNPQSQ
From the text: National Center for Advancing Translational Sciences [NCATS]
NIH Chemical Genomics Center [NCGC]
U.S. Environmental Protection Agency [EPA]
National Institutes of Environmental Health Sciences [NIEHS]
National Toxicology Program [NTP]
U.S. Food and Drug Administration [FDA]
Estrogen receptor (ER), a nuclear hormone receptor, plays an important role in development, metabolic homeostasis and reproduction. Two subtypes of ER, ER-alpha and ER-beta, have similar expression patterns with some uniqueness in both types. Endocrine disrupting chemicals (EDCs) and their interactions with steroid hormone receptors like ER causes disruption of normal endocrine function. To identify the compounds that inhibit ER signaling, an ER-beta-UAS-bla GripTite cell line (Life Technologies, Madison, WI, USA) containing a beta-lactamase reporter gene under the control of an UAS response element was used to screen Tox21 10K compound library.
Tox21 Assay Protocol Summary:
ER-beta-UAS-bla HEK293T cells were dispensed at 2,000 cells/4 uL of assay medium containing 2% charcoal stripped FBS per well into black wall/clear-bottom 1536-well plates using a Multidrop Combi (ThermoFisher Scientific, Waltham, MA) dispenser. After the assay plates were incubated at a 37C and 5% CO2 for 6 hr, 23 nL of compounds dissolved in DMSO, positive controls or DMSO only was transferred to the assay plate by a Pintool station (Kalypsys, San Diego, CA), followed by addition of 1 uL (1nM as final concentration) of 17-beta-estradiol (E2) in assay medium using a BioRAPTR FRD (Flying Reagent Dispenser, Aurora Discovery, San Diego, CA). The plates were incubated at 37C and 5% CO2 for 16 hr. Then 1 uL of LiveBLAzerTM B/G FRET substrate was added using a Flying Reagent Dispenser, the plates were incubated at room temperature for 2 hours, and fluorescence intensity was measured by an Envision plate reader (PerkinElmer, Shelton, CT).
`CNCC(=O)c1ccc(O)c(O)c1` was tested, and the “activity, negative = inhibition” value was -1.62% [at 42.5 µM] (inactive).
For `CCCCC(=O)Cl`, the “activity, negative = inhibition” value was 0.0766% (inactive).
For `OC(c1ccccc1)(c1ccccc1)C1CCNCC1`, the “activity, negative = inhibition” value was -20.1% [at 42.5 µM] (inactive).
`N#CCBr` was tested, and the “activity, negative = inhibition” value was 2.03% (inactive).
In the case of `Fc1ccc(C2(Cn3cncn3)OC2c2ccccc2Cl)cc1` (stereo not given), the Potency is reported as 30.6 µM (active).
With `C[C@@H]1CN(C2CCC(C#N)(c3ccc(F)cc3)CC2)CC[C@]1(C(=O)O)c1ccccc1` (stereo not given in full) the “activity, negative = inhibition” value was 2.5% [at 42.5 µM] (inactive).
With `CS(=O)(=O)c1cc(C(F)(F)F)ccc1C(=O)c1cnoc1C1CC1` the “activity, negative = inhibition” value was 7.6% (inactive).
`O=C(Nc1ccccc1)N(Cc1ccc(Cl)cc1)C1CCCC1` was tested, and the Potency was 24.3 µM (active).
For `O=CNC(N1CCN(C(NC=O)C(Cl)(Cl)Cl)CC1)C(Cl)(Cl)Cl` (stereo not given), the “activity, negative = inhibition” value was -16.2% (inactive).
`COC(=O)c1ccccc1S(=O)(=O)NC(=O)Nc1nc(C)cc(C)n1` was tested, and the “activity, negative = inhibition” value was 14.9% (inactive).
For `COC(=O)c1c(C(F)F)nc(C(F)(F)F)c(C2=NCCS2)c1CC(C)C`, the “activity, negative = inhibition” value was -1.46% (inactive).
`COc1cc(C[C@@H](C)N)c(OC)cc1C` was tested, and the “activity, negative = inhibition” value was 0.278% (inactive).
With `O=NN1CCCCC1` the “activity, negative = inhibition” value was 10.4% (inactive).
`CC(C(O)c1ccccc1)N(C)C/C=C/c1ccccc1` (stereo not given) was tested, and the “activity, negative = inhibition” value was -1.29% [at 42.5 µM] (inactive).
For `CCOC(=O)C1(c2ccccc2)CCN(CCc2ccc(N)cc2)CC1`, the “activity, negative = inhibition” value was 0.0148% [at 42.5 µM] (inactive).
`CCC1(c2ccccc2)C(=O)NC(=O)NC1=O` was tested, and the “activity, negative = inhibition” value was -1.69% (inactive).
For `CCN(Cc1ccc(Cl)nc1)/C(=C/[N+](=O)[O-])NC`, the “activity, negative = inhibition” value was 8.11% [at 42.5 µM] (inactive).
In the case of `CN1C[C@@H](NS(=O)(=O)N(C)C)C[C@@H]2c3cccc4c3c(cn4C)C[C@H]21`, the “activity, negative = inhibition” value is reported as -15.4% [at 42.5 µM] (inactive).
In the case of `COc1cc(OC)nc(Oc2cccc(Oc3nc(OC)cc(OC)n3)c2C(=O)O)n1`, the “activity, negative = inhibition” value is reported as 9.58% (inactive).
In the case of `CCCCc1c(C)nc(NCC)[nH]c1=O`, the “activity, negative = inhibition” value is reported as -3.16% (inactive).
In the case of `c1ccc(N2CCNCC2)cc1`, the “activity, negative = inhibition” value is reported as -0.62% [at 42.5 µM] (inactive).
`CCOC(=O)CP(=O)(OCC)OCC` was tested, and the “activity, negative = inhibition” value was 1.09% (inactive).
For `CC1(C)CON(Cc2ccccc2Cl)C1=O`, the “activity, negative = inhibition” value was -9.18% (inactive).
For `CCC(=O)c1ccccc1`, the “activity, negative = inhibition” value was 3.71% (inactive).
For `CC(C=O)Cc1ccc2c(c1)OCO2` (stereo not given), the “activity, negative = inhibition” value was 13.3% (inactive).
For `CCCCOP(=O)(O)OCCCC`, the “activity, negative = inhibition” value was -5.02% (inactive).
For `O=C(O)c1cccc(Cl)c1`, the “activity, negative = inhibition” value was 5.45% (inactive).
`O=c1oc2ccccc2c(O)c1C1CCCc2ccccc21` (stereo not given) was tested, and the “activity, negative = inhibition” value was -19.8% (inactive).
In the case of `COc1ncc(F)c2nc(S(=O)(=O)Nc3c(F)cccc3F)nn12`, the “activity, negative = inhibition” value is reported as 2.6% [at 42.5 µM] (inactive).
`CCN(CC)c1nc(C)cc(OP(=S)(OC)OC)n1` was tested, and the “activity, negative = inhibition” value was -22.5% (inactive).
`CC1(C)C(=O)NC(=O)NC1=O` was tested, and the “activity, negative = inhibition” value was 2.55% (inactive).
With `NC(=O)c1cc([N+](=O)[O-])cc([N+](=O)[O-])c1` the “activity, negative = inhibition” value was -6.77% [at 42.5 µM] (inactive).
For `CCC(C)n1c(=O)[nH]c(C)c(Br)c1=O` (stereo not given), the “activity, negative = inhibition” value was -0.347% (inactive).
With `CC(=O)Nc1cc([As](=O)(O)O)ccc1O` the “activity, negative = inhibition” value was 4.5% [at 42.5 µM] (inactive).
For `ClCC(Cl)(Cl)Cl`, the “activity, negative = inhibition” value was -16.3% (inactive).
`CCCCOC(=O)[C@@H](C)Oc1ccc(Oc2ccc(C#N)cc2F)cc1` was tested, and the “activity, negative = inhibition” value was 0.857% (inactive).
`Oc1c(Cl)cccc1Cl` was tested, and the “activity, negative = inhibition” value was 4.08% (inactive).
With `CC(N)=S` the “activity, negative = inhibition” value was 24.9% (inactive).
`N#CCCC#N` was tested, and the “activity, negative = inhibition” value was -1.87% (inactive).
For `CN1C(=S)CN=C(c2ccccc2)c2cc(Cl)ccc21`, the “activity, negative = inhibition” value was -29.1% [at 42.5 µM] (inactive).
